# Results filed as inconclusive are left out. A call without a number means that no potency is given here. A number with no mark means an inactive call. Active and inactive are the calls of the source. Calls come from the whole dose curve; as a rule, active = well fitted inhibition curve with a large enough effect; inconclusive = small, poorly fitted or top-dose-only effect; inactive = no such curve, though single readings can be large or run the other way.
# Key:
# [1] = system: Zika virus NS2B-NS3 protease (unlinked complex); test: Primary screen GU Rhodamine qHTS for Zika virus inhibitors: Unlinked NS2B-NS3 protease assay (AID 1347159); note: nearly all actives have a fitted effect of over 60% in size
# In short: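 Unlinked NS2B/NS3, 25 nM; Rhod110 peptide, 1.5 microM; compounds, up to 114 microM. Reaction run 15 min at RT in 10 mM Tris-HCl pH 8.0, 0.01% Tween 20; kinetic fluorescence change fitted with a 4-parameter Hill model.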
# [2] = system: Zika virus NS2B-NS3 protease (linked construct); test: Primary screen NINDS Rhodamine qHTS for Zika virus inhibitors (AID 1347160); note: nearly all actives have a fitted effect of over 55% in size
# In short: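 Single-chain NS2B-NS3 protease, 25 nM, pH 8.0; compounds preincubated 15 min. Activity: Rhodamine110 release from 1.5 microM substrate over 15 min, room temperature, data fitted to 4-parameter Hill.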
smiles,measurement,setting,value
C[C@@H]1O[C@@H](O[C@H]2[C@H](OC(=O)[C@]34CCC(C)(C)C[C@H]3C3=CCC5[C@@]6(C)CC[C@H](O[C@@H]7O[C@H](C(=O)O)[C@@H](O)[C@H](O)[C@H]7O[C@@H]7O[C@H](CO)[C@H](O)[C@H](O)[C@H]7O)[C@@](C)(C=O)C6CC[C@@]5(C)[C@]3(C)C[C@H]4O)O[C@H](C)[C@H](O[C@@H]3O[C@H](C)[C@H](O)[C@H](O)[C@H]3O)[C@@H]2O)[C@H](O)[C@H](O)[C@H]1O[C@@H]1OC[C@@H](O)[C@H](O[C@@H]2O[C@H](CO)[C@@H](O)[C@H](O)[C@H]2O)[C@H]1O (stereo partly specified),"activity change, negative = inhibition",[1],4.39% [at 19.1 µM]
same,outcome,[2],inactive [at 10.7 µM]
Cc1cc(Nc2nc(NC(C)c3ncc(F)cn3)ncc2Cl)n[nH]1 (stereo unspecified),Potency,[1],inactive
same,Potency,[2],inactive
C=C[C@H]1C(O[C@@H]2O[C@H](CO)[C@@H](O)[C@H](O)[C@H]2O)OC=C2C(=O)N3CCc4c([nH]c5ccccc45)[C@H]3C[C@H]21 (stereo partly specified),Potency,[1],inactive
same,Potency,[2],inactive
NC[C@@](O)(c1ccc(Cl)cc1)c1ccc(-c2cn[nH]c2)cc1,Potency,[1],inactive
same,Potency,[2],inactive
CCCN1CCC(c2cccc(S(C)(=O)=O)c2)CC1,Potency,[1],inactive
same,Potency,[2],inactive
C[C@@H]1C[C@H]2O[C@@H]2/C=C\C=C\C(=O)Cc2c(Cl)c(O)cc(O)c2C(=O)O1,Potency,[1],inactive
same,Potency,[2],inactive
CC1(C)CC(NC(=O)C(=O)Nc2ccc(Br)cc2)CC(C)(C)N1,Potency,[1],inactive
same,Potency,[2],inactive
CN(C)c1nc(NC2CCC(NCCc3ccc(Br)cc3OC(F)(F)F)CC2)nc2ccccc12 (stereo unspecified),Potency,[1],inactive
same,Potency,[2],inactive
CC/C=C\[C@H](O)[C@H](O)C1=C(C)C(=O)[C@]2(O1)C(=O)N[C@@](OC)(C(=O)c1ccccc1)[C@@H]2O,Potency,[1],inactive
same,Potency,[2],inactive
Cc1cc(Nc2ncc3cc(-c4c(Cl)cccc4Cl)c(=O)n(C)c3n2)ccc1F,Potency,[1],inactive
same,Potency,[2],inactive
COC1CC(O[C@H]2CC[C@@]3(C)C(CCC4C3[C@H](OC(C)=O)[C@@H](OC(=O)/C=C/c3ccccc3)[C@]3(C)C(C(C)=O)CC[C@]43O)C2)OC(C)C1OC1CC(OC)C(OC2CC(OC)C(OC3OC(C)C(OC4OC(CO)C(O)C(O)C4O)C(OC)C3O)C(C)O2)C(C)O1 (stereo partly specified),"activity change, negative = inhibition",[1],-9.68% [at 19.1 µM]
same,"activity change, negative = inhibition",[2],20.6% [at 10.7 µM]
CCc1cnn2c(NCc3ccc[n+]([O-])c3)cc(N3CCCCC3CCO)nc12 (stereo unspecified),Potency,[1],inactive
same,Potency,[2],inactive
C[C@@H]1O[C@@H](O[C@H]2[C@H](O[C@H]3[C@H](O[C@H]4CC[C@@]5(C)C(CC[C@]6(C)C5CC=C5[C@@H]7CC(C)(C)CC[C@]7(C(=O)O[C@@H]7O[C@H](CO)[C@@H](O[C@@H]8O[C@@H](C)[C@H](O)[C@@H](O)[C@H]8O)[C@H](O)[C@H]7O)CC[C@]56C)C4(C)C)OC[C@H](O)[C@@H]3O)O[C@H](CO)[C@@H](O)[C@@H]2O)[C@H](O)[C@H](O)[C@H]1O (stereo partly specified),"activity change, negative = inhibition",[1],6.71% [at 19.1 µM]
same,"activity change, negative = inhibition",[2],35.2% [at 10.7 µM]
Cc1c(C(=O)N2CCOc3ccc(-c4ccc(N)nc4)cc3C2)ccc(S(C)(=O)=O)c1F,Potency,[1],inactive
same,Potency,[2],inactive
OCCc1ccc(O[C@@H]2O[C@H](CO)[C@@H](O)[C@H](O)[C@H]2O)cc1,Potency,[1],inactive
same,Potency,[2],inactive
C[C@@]12CC[C@@H]3[C@@](CC[C@H]4[C@@]3(C)CCC[C@@]4(C)C(=O)O)(CC1=O)C2,Potency,[1],inactive
same,Potency,[2],inactive
C#CC[C@H](c1nc2cc(Cl)ccc2c(=O)n1Nc1ccccc1)N(CCCN)C(=O)c1cccc(Cl)c1F,Potency,[1],inactive
same,Potency,[2],inactive
c1ccc(-c2csc(N3CCOCC3)n2)cc1,Potency,[1],inactive
same,Potency,[2],inactive
COc1cc(O)cc(/C=C/c2ccc(O[C@@H]3O[C@H](CO)[C@@H](O)[C@H](O)[C@H]3O)cc2)c1,Potency,[1],inactive
same,Potency,[2],inactive
O=C(/C=C/c1cccc(S(=O)(=O)Nc2ccccc2)c1)NO,Potency,[1],inactive
same,Potency,[2],inactive
OC[C@H]1O[C@@H](Oc2cc(O)c3c(c2)O[C@@H](c2ccc(O)cc2)[C@H](O)C3)[C@H](O)[C@@H](O)[C@@H]1O,Potency,[1],inactive
same,Potency,[2],inactive
Cc1cccc(C)c1-n1c(=O)c2cnc(Nc3ccc(N4CCN(C)CC4)cc3)nc2n2c3ccccc3nc12,Potency,[1],inactive
same,Potency,[2],inactive
C[C@@]12C[C@]3(O)O[C@H](O1)[C@]1(COC(=O)c4ccccc4)[C@H]3C[C@@]12O[C@@H]1O[C@H](CO)[C@@H](O)[C@H](O)[C@H]1O,Potency,[1],inactive
same,Potency,[2],inactive
CC(C)CC1NC(=O)C(C)NC(=O)C(CC(C)C)OC(=O)CCCNC1=O (stereo unspecified),Potency,[1],inactive
same,Potency,[2],inactive
C/C1=C\C[C@]2(C)C(=O)C(O)=C([C@H](C)CO)[C@H]2C/C=C(\C)[C@@H](O)CC/C(C)=C/CC1,Potency,[1],inactive
same,Potency,[2],inactive
CC(C)(C)c1ccc(S(=O)(=O)NCc2ccc(C(=O)Nc3cccnc3)cc2)cc1,Potency,[1],inactive
same,Potency,[2],inactive
CC1C(=O)CC2C3CCC(C(=O)O)C12CC3(C)CO (stereo unspecified),Potency,[1],inactive
same,Potency,[2],inactive
CC1=CC(=O)CC(C)(C)C1/C=C/C(C)O[C@@H]1O[C@H](CO)[C@@H](O)[C@H](O)[C@H]1O[C@@H]1OC[C@](O)(CO)[C@H]1O (stereo partly specified),Potency,[1],inactive
same,Potency,[2],inactive
C[C@H]1[C@H](O)O[C@@H]2O[C@@]3(C)CC[C@H]4[C@H](C)CC[C@@H]1[C@@]24OO3,Potency,[1],inactive
same,Potency,[2],inactive
C=C(C)C(=O)OC1C(OC(C)=O)/C(C=O)=C\CC/C(CO)=C/C2OC(=O)C(=C)C21 (stereo unspecified),Potency,[1],inactive
same,Potency,[2],inactive
C[C@@H]1O[C@@H](O[C@@H]2CO[C@@H](O[C@H]3CC[C@@]4(C)C(CC[C@]5(C)C4CC=C4[C@@H]6CC(C)(C)CC[C@]6(C(=O)O[C@@H]6O[C@H](CO)[C@@H](O)[C@H](O)[C@H]6O)CC[C@]45C)[C@]3(C)CO)[C@H](O)[C@H]2O[C@@H]2O[C@H](CO)[C@@H](O)[C@H](O)[C@H]2O)[C@H](O)[C@H](O)[C@H]1O (stereo partly specified),Potency,[1],inactive
same,Potency,[2],inactive
CC(=O)CC1CCC(C(C)C(=O)OCC(O)CO)O1 (stereo unspecified),Potency,[1],inactive
same,Potency,[2],inactive
Fc1ccc2nc(CCC#Cc3ccccn3)cn2c1,Potency,[1],inactive
same,Potency,[2],inactive
CC(=O)O[C@@H]1c2c(C)coc2C(=O)[C@@]23O[C@@H]2CC[C@H](C)[C@@]13C,Potency,[1],inactive
same,Potency,[2],inactive
O=C(NCc1ccc(S(=O)(=O)c2cc(F)cc(F)c2)cc1)c1ccc2nccn2c1,Potency,[1],inactive
same,Potency,[2],inactive
COC(=O)[C@H](O)[C@H]1C(C)(C)[C@H](OC(=O)C(C)C)[C@@]2(O)C(=O)[C@]1(C)C1CC[C@]3(C)C(CC(=O)O[C@H]3c3ccoc3)[C@]13O[C@@H]32 (stereo partly specified),Potency,[1],inactive
same,Potency,[2],inactive
Cc1ccc(-c2ccc3c(ccc4sc5c(c43)NC[C@@H](C)NC5=O)n2)cn1,Potency,[1],inactive
same,Potency,[2],inactive
CC(=O)OC1C(=O)C2(C)C(O)CC3OCC3(OC(C)=O)C2C(OC(=O)c2ccccc2)C2(O)CC(OC(=O)C(O)C(NC(=O)c3ccccc3)c3ccccc3)C(C)=C1C2(C)C (stereo unspecified),Potency,[1],inactive
same,Potency,[2],inactive
C/C=C(/COC(=O)/C(C)=C/C)C(=O)OC(CC)c1ccc(OC)c(OC)c1 (stereo unspecified),Potency,[1],inactive
same,Potency,[2],inactive
CC(C)NCC(C(=O)N1CCN(c2ncnc3c2C(C)CC3O)CC1)c1ccc(Cl)cc1 (stereo unspecified),Potency,[1],inactive
same,Potency,[2],inactive
CC1CC(C(O)C(C)(C)O)OC2CC3(C)C4(C)CCC5C(C)(C)C(=O)CCC5(C)C4CCC3(O)C12O (stereo unspecified),Potency,[1],inactive
same,Potency,[2],inactive
CC(O)/C=C/C1(O)C(C)C(O[C@@H]2O[C@H](CO)[C@@H](O)[C@H](O)[C@H]2O)C(O)CC1(C)C (stereo partly specified),Potency,[1],inactive
same,Potency,[2],inactive
C=C1C(OC(C)=O)CCC2(C)CC3(OC)OC(=O)C(C)=C3CC12 (stereo unspecified),Potency,[1],inactive
same,Potency,[2],inactive
COc1cc2c(cc1OC)CC(=O)N(CCCNC[C@H]1Cc3cc(OC)c(OC)cc31)CC2,Potency,[1],inactive
same,Potency,[2],inactive
CON(C)C(=O)[C@H](O)[C@H](Cc1ccccc1)NC(=O)c1cc2cc(Cl)ccc2[nH]1,Potency,[1],inactive
same,Potency,[2],inactive
COc1ccc(C2=N[C@@H](c3ccc(Cl)cc3)[C@@H](c3ccc(Cl)cc3)N2C(=O)N2CCNC(=O)C2)c(OC(C)C)c1,Potency,[1],inactive
same,Potency,[2],inactive
COc1cc(C2Oc3c(OC)cc(CCCO)cc3C2CO)ccc1O[C@H]1O[C@H](C)[C@@H](O)[C@H](O)[C@@H]1O (stereo partly specified),Potency,[1],inactive
same,Potency,[2],inactive
C[C@H](NC(c1cccc(C[P+](=O)O)c1)[C@H](C)O)c1ccc(Cl)c(Cl)c1 (stereo partly specified),Potency,[1],inactive
same,Potency,[2],inactive
CCOCCn1nc(CC)c2nc(N3CCC(C(=O)O)CC3)nc(Nc3cc(C)ccn3)c21,Potency,[1],inactive
same,Potency,[2],inactive
CSc1ccc(C(=O)N[C@@H]2CCCC[C@@H]2NC(=O)CNC(=O)c2cc(C(F)(F)F)ccc2NC(=O)NC(C)C)cc1,Potency,[1],inactive
same,Potency,[2],inactive
CC(=O)NCC(=O)N1C2CCC1c1cc(Nc3ncc(C(F)(F)F)c(NC4CCC4)n3)ccc12 (stereo unspecified),Potency,[1],inactive
same,Potency,[2],inactive
C[C@H]1CC[C@@H]2N(C1)C[C@@H]1[C@H]([C@@H](O)[C@H](O)[C@]3(O)[C@H]1C[C@@]14OC5(O)[C@@H](C[C@@H](O)[C@@H]31)[C@]4(C)CC[C@@H]5O)[C@]2(C)O,Potency,[1],inactive
same,Potency,[2],inactive
COc1cc(NC(=O)Nc2cccc(CNC(=O)O[C@H]3CCOC3)c2)ccc1-c1cnco1,Potency,[1],inactive
same,Potency,[2],inactive
CC(=O)O[C@@H]1C[C@@H](OC(C)=O)C(C)(C)/C=C/[C@H](C)[C@H](OC(C)=O)[C@@]2(O)C[C@H](C)[C@H](OC(=O)c3ccccc3)[C@@H]2/C=C/1C,Potency,[1],inactive
same,Potency,[2],inactive
Cc1cc(C)c2c(N)c(C(=O)NCc3ccc(Cl)cc3)sc2n1,Potency,[1],inactive
same,Potency,[2],inactive
C=CC(C)(C)c1[nH]c2cc3c(cc2c1CC1NC(=O)C2CCCN2C1=O)C=CC(C)(C)O3 (stereo unspecified),Potency,[1],inactive
same,Potency,[2],inactive
CC(=O)NC1=NN(C(C)=O)C(C)(c2ccccc2)S1 (stereo unspecified),Potency,[1],inactive
same,Potency,[2],inactive
CN1CCN(Cc2ccc(-c3cnc4[nH]cc(-c5ccc6[nH]ccc6c5)c4c3)cc2)CC1,Potency,[1],inactive
same,Potency,[2],inactive
